The results in this text go back to PubChem BioAssay AID504467 (National Center for Advancing Translational Sciences (NCATS), 2011).

In all, about 330,000 compounds went through this assay and about 7,700 (2.3%) were called active. A call without a number means that no potency is given here. Another 26% or so got no clear call; they are omitted. The call rests on the fitted dose curve; in most records, active means well fitted inhibition curve with a large enough effect; inconclusive means small, poorly fitted or top-dose-only effect, or effect the other way; inactive means flat fitted curve, though single readings scatter. The full list was thinned out, with actives kept by preference.
Potency means the concentration at half of the fitted maximal effect.

The nature of the test: qHTS screen for small molecules that inhibit ELG1-dependent DNA repair in human embryonic kidney (HEK293T) cells expressing luciferase-tagged ELG1. Further: nearly all actives have a fitted effect of over 55% in size. Particulars: HEK293T ELG1-luciferase reporter, luminescence, 16 h, DNA damage induced by 5-fluorouridine; series mostly up to 46.1 µM. In outline: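 Reporter activity after DNA damage by 5-fluorouridine is monitored. Compound-treated cells incubate 16 hr at 37 °C, then ONE-Glo is added for 30 min before luminescence reading.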
For orientation: In qHTS, concentration-response curves come from the screen itself.
As for `CCCN1CCn2c3c(c4cc(Br)ccc42)CCCC31` (stereo not drawn), the Potency entry is “inactive”.

Regarding `COc1ccc(OCCNC(=O)c2cc(C3CC3)nc3c2cnn3C(C)C)cc1`, the Potency entry was “inactive”.

Take `O=C(NCc1ccncc1)c1cccc(NS(=O)(=O)c2ccc(F)c(F)c2)c1`: the Potency entry was “inactive”.

For the compound `CNS(=O)(=O)c1cccc(C(=O)OCC(=O)N2c3ccccc3NC(=O)C2(C)C)c1`, the Potency entry is “inactive”.

As to `Cc1ccc(NC(=O)COc2coc(CN3CCc4ccccc4C3)cc2=O)cc1Cl`, the Potency result is “inactive”.

Regarding `COc1ccc(CCNc2ncnc3nc[nH]c23)cc1OC`, the Potency is 14.6 µM (active).

With `COc1ccc(C2=Nn3c(nnc3-c3ccccc3OC)SC2)cc1OC1CCCC1`, the Potency is 20.6 µM (active).

In the case of `Cc1ccc(N2CCN(c3ccc([N+](=O)[O-])cn3)CC2)c(C)c1`, the Potency entry is “inactive”.

As to `COc1cc(C(=O)Nc2oc(-c3ccccc3)c(-c3ccccc3)c2C#N)cc(OC)c1OC`, the Potency was 23.1 µM (active).

Regarding `CCN(CC)CCCNC(=O)c1c(O)c2cc(F)cc3c2n(c1=O)C(C)CC3` (stereo not drawn), the Potency result was “inactive”.

As to `CCCN(CCC)CCNC(=O)c1cc2c(C)nc3ccccc3c2o1`, the Potency entry is “inactive”.

For the compound `COc1cc(CN2CCCN(C)CC2)c([N+](=O)[O-])cc1OC`, the Potency result is “inactive”.

Turning to `Cc1cccc(Nc2ccccc2C(=O)NCc2ccco2)c1C`, the Potency entry is “inactive”.

In the case of `COc1ccc(S(=O)(=O)Nc2ccc(S(=O)(=O)N3CCCCC3)cc2)cc1OC`, the Potency entry was “inactive”.

Turning to `c1ccc2c(CSCc3nc4ccccc4[nH]3)cccc2c1`, the Potency entry is “inactive”.

In the case of `CN1/C(=C\C(=O)c2oc3ccccc3c2N)C(C)(C)c2ccccc21`, the Potency is 13 µM (active).

On to `CCOc1ccc(S(=O)(=O)Nc2cccc(C(=O)NCC3(N4CCCCC4)CCCCC3)c2)cc1`, for which the Potency result is “inactive”.

For `COc1cc(NC(=O)c2cc([N+](=O)[O-])ccc2Br)ccc1NC(=O)c1ccco1`, the Potency entry is “inactive”.

In the case of `CC1CC(=O)Nc2ccccc2N1C(=O)COc1ccc2cc(Br)ccc2c1` (stereo not drawn), the Potency result is “inactive”.

Consider `COc1ccc(C2(C)ON(c3ccccc3C(F)(F)F)C2=O)cc1` (stereo not drawn), for which the Potency entry is “inactive”.

For the compound `CCOC(=O)c1cccc(NC(=O)C2CCCN(S(=O)(=O)c3cnc[nH]3)C2)c1` (stereo not drawn), the Potency result was “inactive”.

As to `O=C(Nc1cc(Cl)cc(Cl)c1)C(NCCCO)c1ccccc1` (stereo not drawn), the Potency result was “inactive”.

With `COc1cc(C(=O)NCc2ccncc2)cc(Br)c1OCc1ccccc1`, the Potency was 14.6 µM (active).

For `COc1ccc(C(=O)Nc2ccc(S(=O)(=O)Nc3onc(C)c3C)cc2)cc1OC`, the Potency entry was “inactive”.

Regarding `COc1ccc(CN2C(CC(=O)Nc3cccnc3)c3ccc(C(F)(F)F)cc3S2(=O)=O)cc1` (stereo not drawn), the Potency result was “inactive”.

`CC1CCCC(NC(=O)c2cc(S(=O)(=O)N3CCCCC3)ccc2Cl)C1C` (stereo not drawn): the Potency entry is “inactive”.

With `COc1ccc(CCNc2nc3ccc(C)cc3n3cnnc23)cc1OC`, the Potency result was “inactive”.

In the case of `COc1cccc(CC(=O)Nc2nc(-c3ccc(OC)c(OC)c3)cs2)c1`, the Potency was 25.9 µM (active).

Turning to `COc1cccc(NC(=O)CSc2nnc(C3CCCCC3)n2N)c1`, the Potency entry is “inactive”.

As to `O=C(CCCC(=O)N1CCN(c2cccc(Cl)c2)CC1)c1ccccc1`, the Potency entry was “inactive”.

With `CC(CNC(=O)Cn1cnc2c(OCc3ccccc3)ncnc21)c1ccccc1` (stereo not drawn), the Potency entry was “inactive”.

Turning to `COc1ccc(C(=O)OCC(=O)c2ccc(C)c(S(=O)(=O)N3CCOCC3)c2)cc1OC`, the Potency is 10.3 µM (active).

As for `CCCOC(=O)c1[nH]c2c(c1C)C(=O)CC(c1cc(OC)c(OC)c(OC)c1)C2` (stereo not drawn), the Potency was 5.17 µM (active).

In the case of `COc1cc(C(=O)N(Cc2ccc(N(C)C)cc2)C2CCS(=O)(=O)C2)cc(OC)c1OC` (stereo not drawn), the Potency result is “inactive”.

With `CC(C(=O)N1CCc2ccccc21)N(C)CC(=O)Nc1ccc(F)cc1` (stereo not drawn), the Potency entry is “inactive”.

On to `COc1ccccc1C(=O)Nc1ccc(OCc2nnc3c4ccccc4c(C)nn23)cc1`, for which the Potency is 20.6 µM (active).

Consider `CC1CN(C(=O)c2ccc([N+](=O)[O-])s2)CC(C)O1` (stereo not drawn), for which the Potency entry was “inactive”.

As for `Cc1ccc(C(=O)C[n+]2cc(-c3ccccc3)n3c2CCCCC3)cc1`, the Potency entry is “inactive”.

`COC(=O)c1ccc(C(=O)NC2CC(C)(C)Cc3c2cnn3-c2ccc(F)cc2)nc1` (stereo not drawn): the Potency result was “inactive”.

For the compound `Cc1ccc2c(c1)c1ncn(Cc3ccc(F)cc3)c(=O)c1n2C`, the Potency entry was “inactive”.

Turning to `O=C1[C@@H](c2ccccc2)[C@@H](c2ccccc2)N1c1cccnc1`, the Potency result was “inactive”.

As to `Cc1ccc(-c2c[n+](CC(=O)Nc3ccccc3)c3n2CCC3)cc1`, the Potency result is “inactive”.

With `O=C(NNc1c2ccccc2nc2ccccc12)c1cc2ccccc2cc1O`, the Potency was 13 µM (active).

As for `O=S(=O)(c1ccc(F)cc1)N1CCN=C1SCc1cccc(F)c1`, the Potency result is “inactive”.

As for `CCN(C[C@H]1N[C@@](Cc2ccccc2)(C(=O)OC)[C@H]2C(=O)N(Cc3ccccc3)C(=O)[C@@H]12)C(=O)c1ccc(C)cc1`, the Potency result is “inactive”.

In the case of `COCCN(CC(=O)Nc1ccccc1C)S(=O)(=O)c1ccc(S(=O)(=O)N2CCCC2)cc1`, the Potency result was “inactive”.

In the case of `COc1cc(SC)ccc1C(=O)N(Cc1ccccc1)c1ccccc1`, the Potency result was “inactive”.

As for `CCOC(=O)CCCCCC(=O)Nc1ccc2c(c1)CC(=O)N([C@@H](C)CO)C[C@H](C)[C@@H](CN(C)Cc1ccccc1)O2`, the Potency entry was “inactive”.

As for `Cc1ccc(C)c(S(=O)(=O)N2CCN(C(=O)Nc3ccccc3)CC2)c1`, the Potency result was “inactive”.

For `COc1cc(/C=C/C(=O)N2c3ccccc3Sc3ccc(C(F)(F)F)cc32)cc(OC)c1OC`, the Potency is 9.2 µM (active).

On to `COc1cc(OC)cc(C(=O)N[C@H](C(=O)NNC(=O)c2ccc(Br)cc2)C(C)C)c1`, for which the Potency result is “inactive”.

In the case of `CCC(=O)c1cc(F)ccc1OCC(=O)Nc1ccc2c(c1)OCCO2`, the Potency entry was “inactive”.

Regarding `NS(=O)(=O)c1ccc(NC(=O)COC(=O)c2c3c(nc4ccccc24)/C(=C\c2ccc4c(c2)OCO4)CCC3)cc1`, the Potency is 20.6 µM (active).

As to `COc1ccccc1C(=O)OCC(=O)Nc1cccc(S(=O)(=O)NC2=NCCCCC2)c1`, the Potency entry was “inactive”.

As for `CSc1cccc(NC(=O)CN2C(=O)COc3ccc(S(=O)(=O)N4CCOCC4)cc32)c1`, the Potency entry is “inactive”.

Consider `CCOc1ccc(CCNC(=O)COC(=O)c2ccc(F)c(S(=O)(=O)N3CCOCC3)c2)cc1OCC`, for which the Potency entry is “inactive”.

With `O=C(O)c1ccccc1C(=O)Nc1nc(-c2ccccc2)cs1`, the Potency result was “inactive”.

Turning to `C=C(C)C(=O)Nc1cccc(C(C)=O)c1`, the Potency entry is “inactive”.

On to `O=C(CSc1nc2ccc(Nc3nc(N4CCOCC4)nc(N4CCOCC4)n3)cc2s1)NCc1ccco1`, for which the Potency is 2.59 µM (active).

For the compound `CC1=NN(Cc2ccccc2)C(=O)/C1=C/c1ccc(N(C)C)cc1`, the Potency result is “inactive”.

As for `C#CCOCCOCCOCCNc1nc(N2CCN(C(=O)[C@H](CCC(=O)O)n3cc(CN)nn3)CC2)nc(N2CCN(C(=O)[C@H](CCC(=O)O)n3cc(CN)nn3)CC2)n1`, the Potency entry is “inactive”.

For the compound `COc1ccccc1C(=O)Nc1ccc(NC(=O)c2ccco2)c(C)c1`, the Potency result is “inactive”.

Take `CCN(CC)C(=O)c1sc(NC(=O)c2ccco2)c(C#N)c1C`: the Potency result was “inactive”.
